Laboratory results published in PubChem BioAssay (NCATS).
Inconclusive results are not listed. A call without a number means that no potency is given here. Activity calls are given as the source filed them. The call rests on the fitted dose curve; in most records, active means well fitted inhibition curve with a large enough effect; inconclusive means small, poorly fitted or top-dose-only effect; inactive means flat fitted curve, though single readings scatter.

Biological target: Glutathione peroxidase 1 (Homo sapiens) (UniProt P07203)
Assay: Primary qHTS Assay for Inhibitors of Recombinant Selenoprotein Glutathione Peroxidase 1 (GPX1) (AID 1845191); further: nearly all actives have a fitted effect of over 65% in size
Details: recombinant GPX1, GR-coupled NADPH fluorescence, 15 min; series mostly up to 48.8 µM
Text: Assay Provider: Elias S.J. Arner MD PhD.
Department of Medical Biochemistry and Biophysics
Karolinska Institutet, Solna, Stockholm, Sweden
Selenoprotein glutathione peroxidases (GPX), like the ubiquitously expressed GPX1 and the ferroptosis modulator GPX4, enact their antioxidant activities by reducing hydroperoxides using glutathione. […] GPX1 and GPX4 inhibitors have thus shown promise as anti-cancer agents. Existing inhibitors are often promiscuous, or modulate GPX activity only indirectly, so novel direct inhibitors identified through screening against GPX1 and GPX4 could be valuable. Here, we developed optimized glutathione reductase (GR)-coupled GPX assays for the biochemical high-throughput screen (HTS) of almost 12,000 compounds with known mechanisms of action. Initial hits were triaged using a GR counter-screen, assessed for isoform specificity using a separate GPX2 assay, and were assessed for general selenocysteine-targeting activity using a thioredoxin reductase (TXNRD1) assay. With this suite of assays, we identified novel GPX1/GPX2- and GPX4-specific inhibitors and can here present a validated pipeline for future discovery research for selenoprotein-targeting agents.
SEQUENCE No. (e.g., 1, 2, 3, etc.); […] (e.g., Cells, Incubation, Reagent, etc.); VALUE; DESCRIPTION.
1; Reagent 1; 3 uL; GPx1 enzyme or no enzyme control in 1536-well, black, solid Greiner assay plate.
2; Compound; 25 nL; Kalypsis pin tool (Wako USA) equipped with a 1536-well pin head.
3; Incubation; 30 min; room temperature.
4; Reagent 2; 1 uL; 10 nM GPX1, 1 mM GSH, 0.5 mM CHP, 0.5 mM NADPH, 100 nM GR, 0.01% BSA substrate
5; Detection; Fluorescence; ViewLux microplate reader, excitation 340 nm and emission 450 nm.
6; Incubation; 15 min; room temperature.
7; Detection; Fluorescence; ViewLux microplate reader, excitation 340 nm and emission 450 nm.
NOTES (numbers refer to Sequence numbers above)
1. 3 uL of 16.66 nM GPX1 and 0.016% BSA in assay buffer (50 mM Tris-HCl, 2 mM EDTA (pH 7.5), 150 mM NaCl) was added to columns 3-48 of 1536-well assay plates using a BioRAPTR Flying Reagent Dispenser (Let's Go Robotics (LGR), Carlsbad, CA). A no-enzyme control (0.01% BSA in TES assay buffer) was added to columns 1-2.
2. 25 nL of test compounds and DMSO controls were added to each well with a pin tool (Kalypsys).
3. The assay plates were incubated for 30 minutes at room temperature.
4. 1 uL of master mix (500 nM glutathione reductase (GR), 5 mM reduced glutathione (GSH), 2.5 mM NADPH in assay buffer) was added. 1 uL of cumene hydroperoxide (CHP) ([2.5 mM] in 50% EtOH) was then added within 5 minutes to initiate the reaction. Final concentrations were: 10 nM GPX1, 1 mM GSH, 0.5 mM CHP, 0.5 mM NADPH, 100 nM GR, 0.01% BSA.
5. Initial fluorescence readout (t=0) at 340/450 nm was measured using a ViewLux multimodal detector (PerkinElmer, Waltham, MA).
7. Endpoint fluorescence readout (t=15) at 340/450 nm was measured 15 min after room temperature incubation.
Potency means the concentration at half of the fitted maximal effect.

Chain of Glutathione peroxidase 1 (Homo sapiens) (P07203 whole entry, looked up): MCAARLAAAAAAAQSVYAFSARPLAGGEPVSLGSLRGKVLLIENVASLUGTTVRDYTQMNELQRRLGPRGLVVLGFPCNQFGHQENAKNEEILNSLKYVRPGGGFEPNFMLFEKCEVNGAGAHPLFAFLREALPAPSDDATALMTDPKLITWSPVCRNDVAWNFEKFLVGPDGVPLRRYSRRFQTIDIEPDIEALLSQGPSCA

| SMILES | Potency | activity, negative = inhibition |
| --- | --- | --- |
| C[C@@H](N)C(=O)O | inactive |  |
| CCCNC(C)C(=O)Nc1c(C)csc1C(=O)OC (stereo not given) | inactive |  |
| CC(C)(C)NCC(O)COc1cccc2c1CCC(=O)N2 (stereo not given) | inactive |  |
| CCCCCOC(=O)Nc1nc(=O)n([C@@H]2O[C@H](C)[C@@H](O)[C@H]2O)cc1F | inactive |  |
| C/C=C1\[C@H]2C=C(C)C[C@]1(N)c1ccc(=O)[nH]c1C2 | inactive |  |
| OCCN1C[C@H](O)[C@@H](O)[C@H](O)[C@H]1CO | inactive |  |
| CC(=O)Nc1ccc(C(=O)O)cc1 | inactive |  |
| CCCCCCCCCCCCCCCCCCO | inactive |  |
| CO[C@@]1(NC(=O)C(C(=O)O)c2ccc(O)cc2)C(=O)N2C(C(=O)O)=C(CSc3nnnn3C)CO[C@@H]21 (stereo not given in full) | inactive |  |
| COc1ccc(O)cc1 | inactive |  |
| CC(=O)Oc1cccc(C)c1 | inactive |  |
| Cc1cccc(Nc2ccccc2C(=O)O)c1C | inactive |  |
| Cc1cc(C)nc(NS(=O)(=O)c2ccc(N)cc2)n1 | inactive |  |
| COc1ccccc1OC(=O)Oc1ccccc1OC | inactive |  |
| OC[C@@H](O)[C@@H](O)[C@H](O)[C@H](O)CO | inactive |  |
| O=C(OOC(=O)c1ccccc1)c1ccccc1 | inactive |  |
| O=C(O)C(S)C(S)C(=O)O (stereo not given) | 7.18 µM (active) |  |
| COc1ccc(NS(=O)(=O)c2ccc(N)cc2)nn1 | inactive |  |
| CC(C)NC[C@@H](O)COc1ccc(CC(N)=O)cc1 | inactive |  |
| CCCCCCCC(=O)OCC(O)CO (stereo not given) | inactive |  |

| SMILES | Potency | activity, negative = inhibition |
| --- | --- | --- |
| Cc1ccsc1/C=C/C1=NCCCN1C | inactive |  |
| FC(F)(F)C(Cl)Br (stereo not given) | inactive |  |
| COC(=O)N/N=C/c1c[n+]([O-])c2ccccc2[n+]1[O-] | inactive |  |
| C[N+]1(C)CCCC(OC(=O)C(O)(c2ccccc2)c2ccccc2)C1 (stereo not given) | inactive |  |
| CC(=O)OCC(=O)[C@@]1(O)CC[C@H]2[C@@H]3CCC4=CC(=O)C=C[C@]4(C)[C@@]3(F)[C@@H](O)C[C@@]21C | inactive |  |
| CC(=O)Nc1ccccc1 | inactive |  |
| CC[N+](CC)(CC(=O)Nc1c(C)cccc1C)Cc1ccccc1 | inactive |  |
| CN[C@@H]1[C@@H](O)[C@@H](O[C@@H]2[C@H](O)[C@H](O[C@H]3OC(CN)=CC[C@H]3N)[C@@H](N)C[C@H]2N)OCC1(C)O (stereo not given in full) | inactive |  |
| C[C@@H](c1ncncc1F)C(O)(Cn1cncn1)c1ccc(F)cc1F (stereo not given in full) | inactive |  |
| CCN(CC)C(=O)c1cccc(C)c1 | inactive |  |
| CCN1CC(CCN2CCOCC2)C(c2ccccc2)(c2ccccc2)C1=O (stereo not given) | inactive |  |
| CC(CSC(=O)c1ccccc1)C(=O)N1C[C@@H](Sc2ccccc2)C[C@H]1C(=O)O (stereo not given in full) | inactive |  |
| CCCCOC(=O)c1ccc(N)cc1 | inactive |  |
| CC1CCN(CCCC(=O)c2ccc(F)cc2)CC1 | inactive |  |
| NC(=O)CCCCC1CCSS1 (stereo not given) | inactive |  |
| CCCCCCCCCCOc1cc2c(=O)c(C(=O)OCC)c[nH]c2cc1OCC |  | -3.55% [at 4.49 µM] (inactive) |
| CN1C(=O)CC(c2ccccc2)C1=O (stereo not given) | inactive |  |
| CCCCCCCCCCCCCCCCC(C(=O)O)C(O)(CC(=O)O)C(=O)O (stereo not given) | inactive |  |
| O[C@@H]1CO[C@H]2[C@@H]1OC[C@@H]2O | inactive |  |
| CCS(=O)(=O)CCn1c([N+](=O)[O-])cnc1C | inactive |  |
